Screening data from PubChem.
S1P4 ag = agonists of human S1P4 receptor; S1P4-expressing cell line, agonist reporter assay; 0.35% of 220,000 active; activation, % at 4.98 µM; O95977; in the data active = activation above about 11%;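 note: 0% = DMSO vehicle and 100% = reference agonist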
Target sequence (O95977 whole entry, looked up): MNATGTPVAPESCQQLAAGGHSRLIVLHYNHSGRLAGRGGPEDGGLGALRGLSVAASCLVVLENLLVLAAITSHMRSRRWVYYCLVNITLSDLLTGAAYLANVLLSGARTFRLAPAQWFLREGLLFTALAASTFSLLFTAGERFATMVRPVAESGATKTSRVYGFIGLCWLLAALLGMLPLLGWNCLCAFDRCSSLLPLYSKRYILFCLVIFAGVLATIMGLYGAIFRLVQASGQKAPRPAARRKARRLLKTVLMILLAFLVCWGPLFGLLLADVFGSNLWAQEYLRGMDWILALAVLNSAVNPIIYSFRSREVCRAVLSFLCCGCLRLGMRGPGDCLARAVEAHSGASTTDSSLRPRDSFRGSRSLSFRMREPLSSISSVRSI
S1P3 antagonist = S1P3 (human) receptor antagonism; 0.27% of 170,000 active; CHO S1P3 NFAT-BLA reporter, FRET fluorescence, antagonist mode; Q99500; inhibition, % at 4.98 µM;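 active = inhibition above the plate cutoff, the mean inhibition of test wells on that plate plus 3 SD, cut at about 28% in these data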;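 note: cells challenged with S1P at its EC80 of 0.8 µM; blue over green emission ratio from cleaved BLA substrate after 4 h stimulation; 0% = S1P-stimulated wells and 100% = unstimulated DMSO-only wells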
S1P4 antag = blocks the human S1P4 receptor; 0.26% of 220,000 active; S1P4-expressing cells, antagonist mode, reporter read-out; O95977; AID 1510; inhibition, % at 4.98 µM; in the data active = inhibition above about 29%;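 note: 0% = wells stimulated with agonist and 100% = vehicle wells without agonist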
EP2 mod = modulates human prostaglandin E2 receptor EP2 signaling; P43116; EP2-expressing cells, cAMP HTRF FRET, PGE2 co-stimulation; 0.83% of 260,000 active; induction, % at 25 µM; AID 940;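 active = compounds whose cAMP rise, as percent of the full-agonist control response, exceeds 60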;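 note: rat C6 glioma line stably carrying human EP2 under a CMV promoter; the protocol text gives 20 µM as final concentration; 100% = response of wells given 1 µM PGE2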
EP2 antag = EP2 receptor (human) inhibition | C6 glioma cells expressing human EP2, cAMP TR-FRET; cells stimulated with saturating PGE2 | inhibition, % at 25 µM | 0.52% of 260,000 active;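 active = percent inhibition above 40 after rounding to a whole number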;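 note: rat C6 glioma host cells with rolipram phosphodiesterase inhibitor present; the protocol text gives 20 µM as final concentration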
EP2 confirm = EP2 receptor cAMP induction, counter-screens negative. shares compounds with EP2 mod. C6 glioma EP2 cells, cAMP HTRF induction; plus low (about EC15) PGE2 agonist. calls only at 20 µM (by protocol). 47% of 1,300 active;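 active = cAMP induction above 50% in the main assay while under 30% in all four parallel counter assays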;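 note: rat C6 glioma cells stably expressing human EP2 receptor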
Starred values were filed as active, the others as inactive. Most compounds without a hit are left out; they make up all but 1.9% or so of the library.

What do the screens show for `FC(F)(F)c1nnc(-c2ccccc2)nc1Sc1ccccc1`?
S1P4 ag: -0.7; S1P4 antag: -14.2; EP2 mod: 74.9*; EP2 antag: 20.2; EP2 confirm: inactive

What do the screens show for `Cc1cccc(Cn2c(=O)n(Cc3ccco3)c(=O)c3ccccc32)c1`?
S1P4 ag: -1.2; S1P3 antagonist: -25.2; S1P4 antag: 7.1; EP2 mod: 76.1*; EP2 antag: 13.2; EP2 confirm: inactive

Results for COc1ccccc1NC(=O)NCc1ccc(N2CCCC2=O)cc1 ?
EP2 mod: -17.7; EP2 antag: 8.3

Results for O=C(CSc1nc(C2CCCCC2)n(-c2ccccc2)n1)NCCN1C(=O)CSC1=O ?
S1P4 ag: -1.4; S1P3 antagonist: -15.7; S1P4 antag: -34.0; EP2 mod: -3.1; EP2 antag: 7.1

Results for C1CCc2nnc(-c3nnc4n3CCCCC4)n2CC1 ?
S1P4 ag: -1.6; S1P3 antagonist: 5.0; S1P4 antag: -4.9; EP2 mod: 10.3; EP2 antag: -4.2

What do the screens show for `CCOC(=O)c1ccccc1NC(=O)COc1ccccc1`?
S1P4 ag: -1.7; S1P3 antagonist: 14.2; S1P4 antag: -28.5; EP2 mod: 79.3*; EP2 antag: 8.0; EP2 confirm: inactive

What do the screens show for `Cc1cc(-c2sccc2C)nc(-n2cccc2)n1`?
S1P4 ag: 0.7; S1P4 antag: -6.2; EP2 mod: 74.5*; EP2 antag: 5.3; EP2 confirm: active

What do the screens show for `CC1(c2ccccc2)CC(C)(C)N(C(=O)C2CCCO2)c2ccccc21` (centres undefined)?
S1P4 ag: -2.4; S1P4 antag: -5.2; EP2 mod: 68.9*; EP2 antag: -1.1; EP2 confirm: active

What do the screens show for `CCN(CC)CCCN(Cc1cc2cccc(C)c2[nH]c1=O)C(=O)NC1CCCCC1`?
EP2 mod: -68.9; EP2 antag: 11.6

What do the screens show for `O=C1OC2(CCCC2)OC(=O)C1=Cc1ccc(Cl)cc1Cl`?
EP2 mod: -52.8; EP2 antag: 24.8

Results for CCCCNC(=O)[C@H]1C[C@@H](c2ccco2)NS(=O)(=O)N1C ?
EP2 mod: 4.2

Results for O=C(Nc1ccccc1Oc1ccccc1)c1ccc(Br)o1 ?
S1P4 ag: 0.3; S1P4 antag: -6.7; EP2 mod: 63.8*; EP2 antag: 19.8; EP2 confirm: active

Results for Cc1cc(SCC(=O)c2ccccc2)nc2ccccc12 ?
EP2 mod: 56.9; EP2 antag: 12.2; EP2 confirm: inactive

How did COc1ccc(-n2c(CCc3ccccc3)nnc2SCC(=O)c2ccccc2)cc1 do in these assays?
S1P4 ag: 1.8; S1P3 antagonist: -13.5; S1P4 antag: 1.6; EP2 mod: 52.5; EP2 antag: 14.9; EP2 confirm: inactive

Results for CCOc1ccc(/C=C(\C#N)C(=O)c2c(C)[nH]c3ccccc23)cc1OC ?
S1P4 ag: 0.0; S1P3 antagonist: -16.3; S1P4 antag: -7.8; EP2 mod: 8.2; EP2 antag: 6.2

Results for CC1Oc2ccccc2N(Cc2ccccc2Cl)C1=O (centres undefined) ?
S1P4 ag: 0.0; S1P3 antagonist: -9.2; S1P4 antag: 7.5; EP2 mod: 49.6; EP2 antag: 8.4

How did Nc1ccccc1N=c1ssnc1Cl do in these assays?
S1P4 ag: 2.9; S1P3 antagonist: -4.6; S1P4 antag: -9.3; EP2 mod: -13.2; EP2 antag: 8.2

What do the screens show for `COC(=O)c1ccc(-n2nc(C(F)(F)F)c3c2-c2ccoc2CC3)cc1`?
S1P4 ag: -3.5; S1P4 antag: -16.6; EP2 mod: 72.1*; EP2 antag: 9.7; EP2 confirm: inactive

Results for CCOc1nc2cccc(C(=O)OC(C)OC(=O)OC3CCCCC3)c2n1Cc1ccc(-c2ccccc2-c2nn[nH]n2)cc1 (centres undefined) ?
EP2 mod: 58.7; EP2 antag: 9.9; EP2 confirm: inactive

Results for COc1ccccc1Nc1cc(C)nc2c(C)ccc([N+](=O)[O-])c12 ?
S1P4 ag: -1.2; S1P3 antagonist: 3.4; S1P4 antag: -1.1; EP2 mod: 80.3*; EP2 antag: 4.4; EP2 confirm: active

How did CC1=CC(C)(C)N(S(=O)(=O)c2ccc(C)cc2)c2cc(C)ccc21 do in these assays?
S1P4 ag: 2.2; S1P4 antag: 3.5; EP2 mod: 69.5*; EP2 antag: 12.9; EP2 confirm: active

What do the screens show for `O=C(O)/C=C/c1ccccc1Oc1ccc(Cl)cc1Cl`?
S1P4 ag: 1.8; S1P3 antagonist: 11.6; S1P4 antag: -3.0; EP2 mod: 87.3*; EP2 antag: 3.6; EP2 confirm: active

Results for COC(=O)c1ccc(Oc2cc(C)nc(NCc3ccccc3)n2)cc1 ?
S1P4 ag: -0.5; S1P3 antagonist: 15.8; S1P4 antag: -3.0; EP2 mod: 69.8*; EP2 antag: 10.7; EP2 confirm: active

How did CCOC(=O)c1ccc(CN(Cc2ccc(C)cc2)S(=O)(=O)c2cccc([N+](=O)[O-])c2)cc1 do in these assays?
S1P4 ag: 3.6; S1P3 antagonist: -7.7; S1P4 antag: -8.7; EP2 mod: 65.0*; EP2 antag: 4.3; EP2 confirm: inactive

How did Cc1onc(-c2ccccc2)c1C(=O)N[C@@H]1C(=O)N2[C@@H]1SC(C)(C)[C@@H]2C(=O)O do in these assays?
S1P4 ag: 1.4; S1P3 antagonist: 23.0; S1P4 antag: -6.0; EP2 mod: 26.0

What do the screens show for `CC(=O)c1sc(N)c(C(=O)Nc2ccc(C)cc2C)c1C`?
EP2 mod: 7.0; EP2 antag: 7.9

What do the screens show for `N#Cc1cn(-c2ccccc2)nc1-c1cc2ccccc2oc1=O`?
S1P4 ag: 0.5; S1P3 antagonist: 23.7; S1P4 antag: -14.6; EP2 mod: 65.0*; EP2 antag: 7.8; EP2 confirm: inactive

What do the screens show for `NC(=O)CSc1nc(-c2ccccc2)c(-c2ccccc2)o1`?
S1P4 ag: -0.5; S1P4 antag: -15.7; EP2 mod: 67.1*; EP2 antag: 2.8; EP2 confirm: active

What do the screens show for `CC(C(=O)N1CCC(C(=O)c2nccs2)CC1)c1ccccc1` (centres undefined)?
EP2 mod: -42.8

Results for O=C1c2ccccc2OC2(C=Cc3ccccc3O2)N1Cc1ccccc1 (centres undefined) ?
S1P4 ag: -3.6; S1P4 antag: -0.4; EP2 mod: 76.5*; EP2 confirm: active

What do the screens show for `O=C1NC(=O)/C(=C/c2cccc([N+](=O)[O-])c2)N1`?
S1P4 ag: 0.6; S1P3 antagonist: -4.7; S1P4 antag: -2.4; EP2 mod: -19.3; EP2 antag: 6.1

Results for CCn1ncc(Br)c1C(=O)Nc1sc2c(c1C(=O)OC)CCC2 ?
S1P4 ag: 0.1; S1P3 antagonist: -5.0; S1P4 antag: -1.0; EP2 antag: 39.1

What do the screens show for `COc1ccc(C)cc1-n1c(=O)c2ccccc2c2ccccc2c1=O`?
S1P4 ag: 0.2; S1P3 antagonist: 13.0; S1P4 antag: -6.8; EP2 mod: 74.4*; EP2 antag: 5.2; EP2 confirm: inactive

What do the screens show for `COc1c(Cl)cc(Cl)cc1C(=O)n1nc(C)cc1C`?
S1P4 ag: 1.6; S1P4 antag: -21.2; EP2 mod: 74.1*; EP2 antag: 7.9; EP2 confirm: inactive
